# From PubChem
# Only a selection was taken, and hits are over-represented in it overall.
# LASV entry inh – inhibitors of Lassa virus binding or cell entry; Lassa virus pseudotype entry inhibition, cell reporter; 1.2% of 300,000 active; AID 540256; Potency, µM (highest dose often 37.9 µM), inactives show top-dose activity change, negative = inhibition, usual class: inhibitors; calls by dose curve; tested in HEK293 cells; further: potency means the concentration at half of the fitted maximal effect; on the % scale 0 is the no-effect control and ±100 the full control effect; nearly all actives have a fitted effect of over 50% in size
# AMA1 RON2 block – AMA1-RON2 (P. falciparum) interaction inhibition; AlphaScreen AMA1-biotinylated RON2 peptide binding; Potency, µM (series often up to 58.2 µM), inactives show at the highest dose activity change, negative = inhibition, actives largely listed as inhibitors; 0.2% of 360,000 active; AID 720542; active means well fitted inhibition curve with a large enough effect; inconclusive means small, poorly fitted or top-dose-only effect; inactive means no such curve, though single readings can be large or run the other way;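 further: potency means the concentration at half of the fitted maximal effect; 0% = vehicle wells and -100% = peptide control; nearly all actives have a fitted effect of over 45% in size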
#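 AMA1 (3D7) with his tag at 25 nM final met compounds first, then biotinylated RON2 peptide at 25 nM; detection used donor plus acceptor beads, 10 µg/mL apiece, read by AlphaScreen after 30 min at room temperature.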
# CHX counter – counter-screen hit for Shiga toxin inhibitors, cycloheximide | cell reporter, cycloheximide protein synthesis inhibition counterscreen | max response, % | 12% of 300,000 active; in the data active means max response mostly above about 13%, no sharp cut-off; inactive means mostly below about 14%; further: read at 38.3 µM for the half of the compounds with a filed dose; 0% is about no effect
# Marburg entry inh – Marburg virus entry inhibition | Potency, µM (top dose mostly 37.8 µM), for the others: at the highest dose activity change, negative = inhibition, hits mostly inhibitors | Marburg virus pseudotyped entry inhibition, cell reporter | 1.8% of 300,000 active | AID 540276; calls by dose curve; tested in HEK293 cells; further: potency means the concentration at half of the fitted maximal effect; on the % scale 0 is the no-effect control and ±100 the full control effect
# Shiga inhibitor – inhibitors of Shiga toxin in Vero cells. Vero cells, Shiga toxin protein synthesis inhibition reporter. inhibition, % at 38.7 µM. 9.2% of 290,000 active; in the data active means inhibition mostly above about 28%, no sharp cut-off; inactive means mostly below about 43%; further: 0% is about no effect
# * hit, by the source's call; ? = inconclusive; . = no result given; + = active, no number; ! = not confirmed by another sample; [ ] = remark or other dose.
SMILES,LASV entry inh,AMA1 RON2 block,CHX counter,Marburg entry inh,Shiga inhibitor
CSC(=Nc1ccccc1)N=C(SCc1ccccc1)N(C)C,12.6µM*,4.9%,.,?,.
O=C(CCc1ccc(S(=O)(=O)NC2CCCCC2)cc1)N(Cc1ccccc1)Cc1ccccc1,?,-4.3%,-2.0,12.6µM*,1.1
N#Cc1ccccc1S(=O)(=O)N1CCN(CC(=O)Nc2ccccc2C(=O)NC2CC2)CC1,.,-3.6%,.,.,.
COc1ccc(C(=O)N=c2sc3ccccc3n2C)cc1OC,-7.1%[46.1 µM],-1.9%,19.6,?,32.2
COc1ccc(C(=O)O/N=C2\CCS(=O)(=O)c3sccc32)cc1,.,6.9%,15.8,.,19.0
Cc1nc2ccccc2c(=O)n1/N=C/c1ccc2ccccc2c1O,.,-47.4%,46.2*,.,74.2*
COc1cc(NC(=O)c2cccs2)cc(OC)c1,-1.4%,2.9%,14.9*,15.6%,+
Cc1noc(NS(=O)(=O)c2ccc(N/C=C\C(=O)c3cccs3)cc2)c1C,2.4%,-1.8%,42.6*,5.4%,93.7*
CC(C)=NNc1nc2sc3c(c2c(=O)[nH]1)CC(C)(C)OC3,7.08µM*,73.4%,9.6,-4.5%,-13.1
CCN(CC)CCN(C(=O)c1ccc2c(c1)OCCO2)c1nc2cc3c(cc2s1)OCO3,-4.9%,-5.0%,-4.0,?,-14.6
COc1cc2c(cc1N)-c1ccc(N)cc1C2,-5.9%,3.98µM*,.,30.2%,.
CCc1ccccc1NC(=O)CSC1=Nc2ccccc2C2=NC(Cc3ccccc3)C(=O)N12 (centres undefined),-25.5%[46.1 µM],.,.,.,.
CCOc1cc(C(=O)OCc2cc(=O)n3nc(CC)sc3n2)cc(OCC)c1OCC,-19.3%[46.1 µM],.,.,.,.
Cc1ccc(CNS(=O)(=O)c2ccc3c(c2)NC(=O)C(C)S3)cc1 (centres undefined),.,-17.2%,-1.2,.,7.5
COc1cc(C)ccc1OCc1cc(C(=O)NC(C)Cn2cncn2)no1 (centres undefined),?,8.9%,64.6*,-2.4%,81.1*
O=C(N/N=C/c1ccco1)c1cc(-c2ccc3ccccc3c2)n[nH]1,?,79.0%,17.9*,12.6µM*,22.5
O=C(O)c1ccc(S(=O)(=O)N[C@H](Cc2ccc([N+](=O)[O-])cc2)C(=O)O)cc1,.,.,3.2,.,-2.4
COC(=O)C1=C(C)N(CC2CC2)C(=O)NC1c1ccccc1 (centres undefined),.,.,.,-5.3%[14.2 µM],.
Cc1cc([N+](=O)[O-])ccc1NC(=O)CSc1nccn1C,9.3%[46.1 µM],.,.,?,.
CC(/C=N/NC(=O)c1nn(C)c(C)c1Br)=C\c1ccccc1,?,-6.6%,63.4*,-19.6%,117.4*
CCOC(=O)c1ccc(N2Cc3ccccc3C2=NC(=O)c2cccs2)cc1,10µM*,1.0%,9.2,?,16.6
O=C(Nc1cccc(S(=O)(=O)N2CCCCC2)c1)c1ccc([N+](=O)[O-])o1,.,0.0%,28.8*,.,14.0
O=C(O)c1cc(N/N=C/C=C/c2ccccc2)ccc1Cl,-25.9%,5.9%,39.7*,?,171.9*
Cc1c(C)n(Cc2ccc(F)cc2)c2ccc(C(=O)Nc3ccc(Cl)cc3)cc12,-7.2%[46.1 µM],.,.,.,.
Cc1ccc(Sc2c(C)nn(C(C)(C)C)c2OC(=O)CC(C)C)cc1,6.3%[46.1 µM],.,.,-1.8%[46.1 µM],.
SMILES,LASV entry inh,AMA1 RON2 block,CHX counter,Marburg entry inh,Shiga inhibitor
Fc1ccc(-c2csc(Nc3ccccn3)n2)c(F)c1,.,-14.2%,45.9*,.,39.6*
O=C(N/N=C/c1ccc[nH]1)c1ccc(O)cc1,?,22.3%,27.5*,?,100.7*
COc1ccc(C2C(=O)N(C3CCC(C)CC3)CC(=O)N2CCc2ccccc2)cc1OC (centres undefined),-14.6%[46.1 µM],.,.,.,.
O=C(c1ccc2ccccc2c1)N1CCN(c2ccc([N+](=O)[O-])c(N3CCOCC3)c2)CC1,?,13.3%,26.2*,7.0%,41.3
Cc1cc(-c2ccc(S(=O)(=O)N3CCN(c4ccccc4F)CC3)s2)on1,.,-1.2%,-4.2,.,-4.8
COc1ccc(N=C2CCS(=O)(=O)c3sccc32)cc1,?,4.0%,40.7*,?,72.2
CC1CCN(C(=O)COC(=O)c2ccc3c(c2)OCO3)CC1,?,7.0%,33.9*,?,82.4*
CCOc1ccc(S(=O)(=O)Nc2cccc(C(=O)NCC(c3ccc(OC)cc3)N3CCOCC3)c2)cc1 (centres undefined),-9.4%,-5.6%,5.2,-23.1%,-14.5
O=c1cc(Cl)nc2ccccn12,7.9%[46.1 µM],-10.7%,.,-1.8%[46.1 µM],.
CCCCN1C(=O)C(CC(=O)NCCc2ccccn2)CC(C(=O)N(C(C)C)C(C)C)=C1C (centres undefined),.,125.4%,.,.,.
N/C(=N\OC(=O)C12CC3CC(CC(C3)C1)C2)c1cccnc1,3.3%,21.5%,19.4*,-3.7%,17.4
Cc1nc(NC(=O)c2cc3c(s2)CCCCC3)sc1C(=O)N(C)C,-22.9%,-10.6%,21.2*,17.1%,102.0*
O=C1NC(=Nc2ccc(O)cc2)S/C1=C/c1ccco1,4.61µM*,1.9%,17.2*,?,22.4
Cc1cc(C)nc(NC(=O)c2ccc(Br)s2)n1,.,7.6%,1.0,.,.
Cc1onc(-c2c(F)cccc2Cl)c1C(=O)NCc1ccco1,6.8%,5.3%,2.3,9.3%,9.1
Cc1ccccc1C(=O)c1cccn1CC(=O)NC1CCCC(C)C1C (centres undefined),14.0%[46.1 µM],2.3%,-2.3,-21.5%[46.1 µM],-11.6
Cc1ccc(-n2ncc3c2CCCC3NC(=O)c2ocnc2C)cc1C (centres undefined),?,-4.6%,5.5,?,-10.2
CC(C)C(=O)c1cn(Cc2ccccc2C#N)c2ccccc12,-23.1%,2.5%,-4.2,?,-13.8
Cc1cc(NCCOCCO)n2ncc(-c3ccc(Cl)cc3)c2n1,-19.7%,-2.6%,23.1*,?,74.1*
COc1cc(/C=N/NC(=O)c2cc(-c3ccccc3)nc3ccccc23)ccc1O,?,23.0%,23.5*,?,45.2*
O=C(NC1CCCc2ccccc21)c1cn2ccccc2n1 (centres undefined),7.3%,0.2%,19.0*,5.4%,15.3
Cc1ccc2nc(-c3ccc(NC(=S)NC(=O)CC(C)C)cc3)sc2c1,?,3.7%,34.1*,?,+
Cc1ccc(Nc2ccc(C(=O)O)cc2[N+](=O)[O-])cc1,?,-6.7%,6.1,?,5.6
Cc1nc(-c2ccc(NC(=O)CC(C)C)cc2)cs1,?,3.4%,37.8*,-9.5%,+
Nc1nonc1-c1nc2ccccc2[nH]1,1.8%,6.1%,8.7,4.2%[46.1 µM],23.4
SMILES,LASV entry inh,AMA1 RON2 block,CHX counter,Marburg entry inh,Shiga inhibitor
Cc1ccc(C(=O)N/C(=C\c2ccc(-c3cc(Cl)ccc3Cl)o2)C(=O)NCc2cccnc2)cc1,11.2µM*,-5.2%,42.0,?,87.7
COc1ccc([C@H]2/C=C\CN(C(=O)CC(C)(C)C)[C@@H](C)C(=O)N2Cc2ccc(F)cc2)cc1,.,-11.3%,.,.,.
COc1ccc(CC(=O)O/N=C(\N)c2ccncc2)cc1OC,.,0.6%,.,.,.
COC(=O)[C@]12CCCCC=C1N(CCC1=CCCCC1)C(=O)[C@H](CC(=O)NCCCN1CCCC1=O)C2,.,3.7%,.,.,.
Cc1nc2ccc([N+](=O)[O-])cc2[nH]1,5.9%[46.1 µM],?,8.6,7.7%[46.1 µM],-1.9
Cn1cc(-c2cc3n(n2)CCC(=O)N3CC(=O)NCc2ccc(Cl)cc2)c2ccccc21,-8.4%[46.1 µM],.,.,.,.
CCc1nnc(NC(=O)COc2ccccc2[N+](=O)[O-])s1,.,-7.6%,10.1*,.,17.7
